This is a sample that favours compounds with a hit; in the whole collection about 1.4% have one here.
Mtb MbtI inh: inhibitors of Mycobacterium tuberculosis siderophore enzyme MbtI; 0.89% of 100,000 active; P9WFX0; AID 493033; purified MbtI enzyme, fluorescence intensity read-out; inhibition, % (no concentration beside the values); in the data active = inhibition mostly above about 56%, no sharp cut-off; inactive = mostly below about 77%
AID504770: growth inhibitors of E. coli YBA685 in a screen for V. cholerae RctB (chromosome II replication) inhibitors. z-score (no concentration beside the values). E. coli YBA685 rctB-dependent plasmid, OD600 growth, 3 h; stronger effect = lower value. 0.27% of 130,000 active. AID 504770; in the data active = z-score below about -2, passing the limit was not always enough
Polio RdRp inh: poliovirus RNA polymerase inhibition; P03300; poliovirus polymerase elongation, fluorescence polarization; stronger effect = lower value; % elongation, % (compound at 16.7 µg/mL); 0.66% of 150,000 active; in the data active = % elongation below about 90%
MenB inh: inhibitors of Mycobacterium tuberculosis MenB enzyme; P9WNP5; MenB enzyme assay, absorbance read-out; inhibition, % (no concentration beside the values); 0.43% of 100,000 active; AID 540299; in the data active = inhibition above about 21%, passing the limit was not always enough
Target sequence (P9WNP5 whole entry, looked up): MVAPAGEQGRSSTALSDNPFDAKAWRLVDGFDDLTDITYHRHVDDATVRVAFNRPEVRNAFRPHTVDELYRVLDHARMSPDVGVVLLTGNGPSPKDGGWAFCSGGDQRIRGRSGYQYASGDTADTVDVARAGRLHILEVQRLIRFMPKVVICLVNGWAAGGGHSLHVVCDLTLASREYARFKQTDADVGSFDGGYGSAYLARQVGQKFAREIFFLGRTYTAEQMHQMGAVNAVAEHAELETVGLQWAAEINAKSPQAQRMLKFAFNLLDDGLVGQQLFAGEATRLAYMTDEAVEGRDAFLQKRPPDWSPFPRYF
A number is an active result; 0 = inactive; - = no result shown; ! = a repeat was not active.

SMILES | Mtb MbtI inh | AID504770 | Polio RdRp inh | MenB inh
COc1cc(SC)ccc1C(=O)N(C)C1CCN(C)CC1 | 0 | 0 | -3.0 | 0
CC1(C)N=C(c2ccccc2)C(=S)N1C(=O)c1ccccc1 | 56.6 | 0 | 0 | 0
CN1C(=O)/C(=C/c2cn(CC(=O)N3CCCC3)c3ccccc23)C(=O)NC1=S | 0 | 0 | 0 | 0
Cc1ccc(C(=O)OCC(=O)c2ccccc2)s1 | 0 | 0 | 0 | 0
CC(C)(C)N(N)C(=S)NCc1ccc(F)cc1 | 90.0 | 0 | 86.0 | 0
CNC(=S)N/N=C(\C)c1cccc(C(F)(F)F)c1 | 0 | 0 | 0 | 0
CCC(=Nc1ccccc1N)c1c(O)[nH]c(=O)[nH]c1=O | - | 0 | 0 | 0
CCOC(=O)C1CCN(C(=S)c2ccccc2)CC1 | 59 | 0 | 0 | 0
CN(C)c1ccc(/C=C2\C(=O)N(c3ccccc3)N=C2C(=O)O)cc1 | 0 | 0 | 0 | 0
NC(=S)Nc1ccc(C(=O)O)cc1 | 0 | 0 | 81 | 0
O=C(O)C1CCN(C(=O)C(F)(F)F)CC1 | - | 0 | - | -
C=CCN(C)C1CC(=O)N(c2ccc(C)c(Cl)c2)C1=O (stereo not drawn) | 95 | 0 | 0 | 0
O=C(c1cccs1)c1no[n+]([O-])c1C(=O)c1cccs1 | 0 | -6.5 | 0 | 0
O=c1[nH]cnc2c1cnn2-c1ccc(C(F)(F)F)cn1 | 0 | 0 | 0 | -
O=C1c2ccccc2C(=O)c2c1oc1c3c(ccc21)OCN(CCCn1ccnc1)C3 | 0 | 0 | 84.0 | 0
S=C(NCCCn1ccnc1)Nc1ccccc1 | 0 | 0 | 23.0 | 0
O=C(Nc1ccccc1)c1cc2ccccc2c(=O)s1 | - | 0 | - | -
CSC(=S)N(c1ccccc1)c1ccccc1 | 0 | 0 | 0 | -
COC(=O)c1ccccc1NC(=O)CCC(=O)N1CC(C)Sc2ccccc21 (stereo not drawn) | - | - | 0 | -
Nc1nc(NCc2ccccc2OC(F)(F)F)n[nH]1 | - | 0 | - | -
O=C(Oc1ccccc1-c1nnco1)c1ccc(C(F)(F)F)cc1 | 0 | 0 | 0 | 0
O=C1CS/C(=N\c2nccs2)N1 | 0 | -2.8 | 0 | 0
Cn1cnnc1SCC(=O)Nc1sc2c(c1C#N)CCC2 | 0 | 0 | 0 | 0
CCOC(=O)c1c[nH]n2c(=O)cc(C)nc12 | - | 0 | - | -
Cc1ccc(C(=O)O)o1 | 0 | 0 | 0 | -
SMILES | Mtb MbtI inh | AID504770 | Polio RdRp inh | MenB inh
COC(=O)CSc1nc2ccccc2s1 | 0 | 0 | 0 | 0
O=C(O)CCC(=O)c1ccc(Br)cc1 | 0 | -3.1 | 90 | -
CC(O)CNCCOc1ccc2ccccc2c1Cl (stereo not drawn) | 0 | 0 | 0 | 0
COCCCn1c(=O)c2ccccc2n(CC(N)=O)c1=O | 0 | 0 | 0 | 28
CCc1ccc(N2C(=O)CC(Sc3nnc(N)s3)C2=O)cc1 (stereo not drawn) | 101 | 0 | 0 | 0
Cc1ccc(C(=O)CSC#N)o1 | - | -3.1 | 0 | 0
Cc1noc(C)c1COc1cccc(C(=O)N2CCc3ccccc32)c1 | 0 | -2.5 | 0 | 0
O=C1c2ccccc2-c2n[nH]c(=S)nc21 | 0 | -2.6 | 76 | 0
CC(C)(C)C(=O)Nc1cc(C(F)(F)F)cc(C(F)(F)F)c1 | - | 0 | - | -
CCCn1c(SCC(=O)N2CCCC2)nnc1C(C)C | 0 | -3.1 | 0 | 0
CC1=CC(=O)c2ccccc2C1=O | 0 | 0 | 0 | 0
O=C(NCc1ccc2c(c1)OCO2)c1cccs1 | - | 0 | - | -
COC(=O)COc1ccc2cccc(-n3cnnn3)c2c1 | 0 | 0 | 0 | 38.8
N#C/C(=C\c1ccc(O)c(O)c1)C(N)=S | 71.5 | - | 0 | 0
CCC(Sc1nc(-c2ccc(OC)cc2)nc2c1c(=O)n(C)c(=O)n2C)C(=O)OC (stereo not drawn) | 0 | 0 | 0 | 0
Cc1ccc(N=NN(C)C)cc1 | - | -6.7 | - | -
NC(=O)C1CCN(CC(O)c2ccccc2)CC1 (stereo not drawn) | - | 0 | - | -
CC(C)OC(=O)c1ccc(NC(=O)CSc2nc3ncccc3[nH]2)cc1 | 0 | 0 | 0 | 0
CCN(CCO)c1nc(NC2CCCCC2)c2cnn(C)c2n1 | 0 | -2.1 | 0 | 0
COc1ccc(-c2nc3c(=O)n(C)c(=O)nc-3n(C)n2)cc1OC | 0 | 0 | - | -
O/N=C/c1c(O)ccc2ccccc12 | 0 | 0 | 0 | 32
CCCCC(CC)CN=C(N)NC(N)=NCCCCCCN=C(N)NC(N)=NCC(CC)CCCC (stereo not drawn) | 55! | -5.1 | 0 | 0
CC(=O)Oc1ccccc1-n1c(C)nc(=O)c(-c2ccccc2)c1C | 0 | -4.5 | 0 | -
COc1ccc(CCC(O)C2(O)CCCCC2)cc1 (stereo not drawn) | - | 0 | 0 | 0
COc1cc(/C=C2/C(=O)NN(c3ccc(Cl)cc3)C2=O)ccc1OC(=O)c1ccco1 | 99 | 0 | 0 | 0
SMILES | Mtb MbtI inh | AID504770 | Polio RdRp inh | MenB inh
COc1cc2c(cc1OC)CC(C(=O)O)NC2 (stereo not drawn) | 0 | 0 | 0 | 32.3
Cc1ccc(S(=O)(=O)N=C2C=CC(=NS(=O)(=O)c3ccc(C)cc3)C=C2)cc1 | 71.5 | 0 | 0 | 0
COC(=O)c1cc2c(C)nn(Cc3ccccc3Cl)c2s1 | 0 | 0 | 0 | 0
CC(C)CNc1n[nH]c(=S)s1 | 96.2 | 0 | 0 | 0
CCOC(=O)c1c(-c2ccc(OC)cc2)oc2ccc(OCc3ccc(F)cc3F)cc12 | - | - | 0 | -
Cc1cc(C)c(CO)c(C)c1CO | 0 | 0 | 0 | 0
CCN1CCN(CCCNC(=O)CS(=O)(=O)Cc2nc(-c3cccc(OC)c3)oc2C)CC1 | - | - | 0 | -
CCCCNC(=O)Sc1ccc2ccccc2c1 | 0 | 0 | 84.0 | 0
COc1ccc(/C=C/C(=O)Nc2ccccc2)cc1 | 0 | 0 | 0 | 0
COc1ccccc1N1CCN(C(=O)c2ccc[nH]c2=S)CC1 | 81 | 0 | 0 | 0
O=S1(=O)C=C(SCCN2CCOCC2)c2ccccc21 | 0 | -3.4 | 0 | 0
CCN(CC)P1(=S)c2c(C)nn(CCC#N)c2N=C(c2ccc(F)cc2)N1C (stereo not drawn) | 0 | 0 | 0 | 0
CCOCCC(=O)Nc1ccccc1Sc1ccccc1 | 0 | 0 | 0 | 0
O=C(O)CCC(=O)c1ccc(I)cc1 | 0 | 0 | 0 | -
CC(=O)Oc1c(O)ccc2c(C)cc(=O)oc12 | 0 | 0 | 0 | 0
CC1(C)OC2C(CO)OC(n3cnc4c(=O)[nH]cnc43)C2O1 (stereo not drawn) | 0 | 0 | 0 | 0
C=CCOC(=O)c1sc(N2CCCC2=O)c(C(=O)OCC)c1C | 0 | 0 | 0 | 0
CCOC(=O)c1ccc(C(=S)N2CCCC2)cc1 | 77 | 0 | 69 | 0
O=C1c2ccccc2C(=O)N1CCSC1=NN2CCS(=O)(=O)N=C2S1 | 0 | 0 | 84.0 | 0
COc1cc(CNC(C)(C)C)ccc1OCC(=O)NC(C)(C)C | 0 | 0 | 0 | 0
CSc1nsc(SC)c1NC(=O)OCC1CCCO1 (stereo not drawn) | - | 0 | 88.0 | 0
CCOc1cc(S(=O)(=O)NCCc2ccc(OC)c(OC)c2)c(OCC)cc1-n1cnnn1 | 0 | 0 | 0 | 44
CC1=NN(c2ccccc2)C(=O)C1=C1SCCS1 | 0 | 0 | 0 | 0
CC12CCC(=O)N1C(C(=O)O)Cc1c2[nH]c2ccccc12 (stereo not drawn) | 0 | 0 | 85.0 | 0
